# Vaccinia inh: blocks a specific stage of Vaccinia orthopoxvirus infection, primary screen, cell-based, single point | Vaccinia-infected cells, mCherry/Venus stage reporter fluorescence; active compounds read low | activity change (mCherry), % (test concentration not listed) | 89,000 compounds, 0.01% hits; in the data active = activity change below about -37%, passing the limit was not always enough; tested in A549 cells
# * = called active by the depositor. The entries come from a sample that favours hits as a whole.
SMILES,Vaccinia inh
CC(C)[C@@H]1COCc2cn(nn2)CC[C@H](C)C(=O)N1,9
O=C(c1ccccc1)N1CC(=O)N2[C@@H](CO)[C@H](c3ccc(C#Cc4ccccc4)cc3)[C@@H]2C1,-15
C[C@H]1CN([C@@H](C)CO)C(=O)c2cccc(NS(C)(=O)=O)c2O[C@@H]1CN(C)C(=O)Nc1ccccc1,16
C[C@@H]1CN([C@H](C)CO)C(=O)Cc2cc(NS(C)(=O)=O)ccc2O[C@@H]1CN(C)S(=O)(=O)c1ccc(Cl)cc1,16
CCNC(=O)C[C@H]1CC[C@@H]2[C@H](COC[C@H](O)CN2C(=O)Nc2ccc3c(c2)OCO3)O1,8
C[C@@H]1CN([C@@H](C)CO)C(=O)c2cccc(NC(=O)CCCCCC(=O)Nc3ccccc3N)c2O[C@H]1CN(C)C(=O)Nc1ccc(F)cc1,13
COCC(=O)N1[C@H](CO)[C@H]2c3ccccc3N(C(=O)C3CC3)C[C@H]21,5
CO[C@@H]1CN(C)C(=O)c2cc(NC(=O)C3CCOCC3)ccc2OC[C@@H](C)N(C(C)=O)C[C@@H]1C,-6
C[C@@H]1CN([C@H](C)CO)C(=O)c2cc(-c3ccncc3)cnc2O[C@H]1CN(C)Cc1cccnc1,13
Cc1ccc(S(=O)(=O)N(C)C[C@H]2Oc3cc(C#Cc4ccncc4)ccc3S(=O)(=O)N([C@@H](C)CO)C[C@H]2C)cc1,-46*
COc1ccc(NC(=O)Nc2ccc3c(c2)C(=O)N([C@@H](C)CO)C[C@@H](C)[C@H](CN(C)C)O3)cc1,10
COCC#Cc1ccc(CC[C@H]2O[C@H]3CC[C@H](CO)O[C@H]3C[C@H]2n2cc(C3(O)CCCC3)nn2)cc1,-8
CC=Cc1ccc2n(c1=O)C[C@@H]1[C@@H](CO)[C@H](C(=O)NC3Cc4ccccc4C3)N(CC3CC3)[C@H]21 (mixture of isomers),3
OC[C@H]1Nc2ccc(-c3ccccc3)cc2[C@H]2[C@@H]1CCN2Cc1ccc(F)cc1,-50*
CN(C)C(=O)c1ccc(-c2cccc(-c3nc(C(=O)NCc4ccccc4)cc4c3[C@H](CCO)N([S@@](=O)C(C)(C)C)C4)c2)cc1,-24
C[C@@H]1CN([C@H](C)CO)C(=O)c2cc(C#CCN(C)C)cnc2O[C@@H]1CN(C)Cc1ccccn1,0
COc1ccc2c3c([nH]c2c1)[C@H](CO)N(Cc1ccc(Cl)cc1)CC31CCN(Cc2ccccc2)CC1,-17
O=C(NCc1ccccc1)[C@@H]1N[C@@H]2c3ccc(-c4ccccc4)c(=O)n3C[C@@H]2[C@H]1CO,4
CN(C)C(=O)c1ccc(-c2ccc3c(c2)[C@H]2[C@H](CCN2Cc2ccc4c(c2)OCO4)[C@H](CO)N3)cc1,-27
CN1CCN(C(=O)C[C@@H]2CC[C@H]3[C@@H](COC[C@@H](O)CN3C(=O)c3ccc(F)cc3)O2)CC1,11
COCC#Cc1ccc2c(c1)O[C@@H](CN(C)C(=O)Nc1ccc(OC)cc1)[C@@H](C)CN([C@H](C)CO)S2(=O)=O,-14
CCNC(=O)C[C@H]1CC[C@@H]2[C@H](COc3ccc(NC(=O)c4cccc(OC)c4)cc3C(=O)N2C)O1,14
CCC(=O)N1CC2(C1)CN(C(C)=O)[C@H](CO)c1[nH]c3cc(OC)ccc3c12,16
CC(=O)N[C@@H]1CC[C@H](CCNC(=O)C2CCCCC2)O[C@H]1CO,-2
CC(C)(C)[Si](C)(C)OC[C@@H]1[C@H]2c3ccccc3O[C@]1(C)NC(=S)N2C(=O)c1ccccc1,-27
SMILES,Vaccinia inh
O=C(C[C@@H]1CC[C@@H](NC(=O)c2ccncc2)[C@@H](CO)O1)NCc1ccncn1,-1
CO[C@H]1CN(C)C(=O)c2ccc(NS(=O)(=O)CC(F)(F)F)cc2OC[C@H](C)N(C)C[C@@H]1C,19
O=C(C[C@@H]1CC[C@H]2[C@@H](COC[C@@H](O)CN2Cc2ccccc2F)O1)NC1CCC1,7
C[C@@H]1CCCCO[C@H](CN(C)C(=O)Cc2ccccc2)[C@@H](C)CN([C@H](C)CO)C(=O)c2cc(NS(=O)(=O)c3ccc(F)cc3)ccc2O1,-2
CC=Cc1ccc2n(c1=O)C[C@@H]1[C@@H](CO)[C@H](C(=O)NC3CCC3)[C@H]2N1Cc1ccncc1 (mixture of isomers),12
C[C@@H]1CN([C@H](C)CO)S(=O)(=O)c2ccc(-c3ccccc3)cc2O[C@@H]1CN(C)Cc1ccncc1,-20
CC(C)NC(=O)N1CC2(C1)[C@H](c1ccccc1)[C@@H](CO)N2C(=O)C1CCCCC1,12
Cc1noc(C)c1NC(=O)N(C)C[C@@H]1Oc2c(NC(=O)C3CC3)cccc2C(=O)N([C@H](C)CO)C[C@@H]1C,10
